Experiment [1] can be described thus: antimalarial activity against Dd2 strain (AID 2302;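 active means growth inhibition above 50% at the single 2 µM test dose, taken to imply half-maximal potency below 2 µM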;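 further: 0% = DMSO untreated growth and 100% = chloroquine plus artemisinin killed control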). Conditions: P. falciparum Dd2 in RBCs, LDH growth readout, 72 h; at 2 µM; stronger effect = higher value.
Experiment [2] is described as follows: human hepatoma cell viability loss – ATP luminescence, cytotoxicity control for P. falciparum antimalarial project, primary screen (AID 2303;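 active means inhibition above 50%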;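 further: 0% = DMSO wells and 100% = digitonin-killed cells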). The following applies: HepG2 viability, 24-48 h, at 10 µM, stronger effect = higher value.
Experiment [3] has as its target L-lactate dehydrogenase (Plasmodium falciparum (isolate CDC / Honduras)) (UniProt Q27743). The experiment is described as follows: PfLDH activity inhibition – cell lysate, 3D7 strain, counter-screen for P. falciparum growth inhibition project (AID 2304).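 Further: 0% = vehicle and 100% = reference inhibitor.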 The following applies: P. falciparum 3D7 crude extract, LDH APAD/NBT absorbance; at 2 µM; stronger effect = higher value.
The nature of experiment [4]: inhibition of 3D7 malaria parasite growth – strain 3D7 (AID 2306).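 Further: 0% = DMSO wells and 100% = chloroquine plus artemisinin control wells.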 Conditions: P. falciparum 3D7 erythrocytic growth, LDH absorbance, 72 h; at 2 µM; stronger effect = higher value.
For experiment [5], the target named is Calcium-dependent protein kinase 1 (Plasmodium falciparum (isolate 3D7)) (UniProt P62344). The experiment can be described thus: PfCDPK1 kinase inhibitors, biochemical, TCAMS library (AID 1159585; cut-off not given, nearly all actives have IC50 up to about 0.98 µM;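 further: inhibitors leave more ATP so luminescence rises with inhibition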). Conditions: recombinant PfCDPK1, Kinase-Glo ATP depletion luminescence. Background: Kinase-Glo reads ATP consumption through a luciferase reaction.
Experiment [6] concerns the target Plasmodium falciparum protein kinase 6 (PK6, PF3D7_1337100) (UniProt Q8IDW1). The experiment can be described thus: PfPK6 kinase inhibitors, biochemical, TCAMS library (AID 1159586). The following applies: recombinant PfPK6, Kinase-Glo ATP depletion luminescence.
The target in experiment [7] is Protein kinase 7 (PK7), Plasmodium falciparum 3D7 (PF3D7_0213400) (UniProt Q7YTF7). The experiment can be described thus: inhibition of Plasmodium PK7 catalytic activity – biochemical, TCAMS antimalarial set, Kinase-Glo luminescence (AID 1159587). The following applies: recombinant PfPK7, Kinase-Glo ATP depletion luminescence.
Experiment [8] concerns the target Calcium-dependent protein kinase 4 (Plasmodium falciparum (isolate 3D7)) (UniProt Q8IBS5). The experiment is described as follows: PfCDPK4 kinase inhibitors, biochemical, TCAMS library (AID 1159588; cut-off not given, nearly all actives have IC50 up to about 0.91 µM). Conditions: recombinant PfCDPK4, Kinase-Glo ATP depletion luminescence.

A number with no mark means an inactive call. For part of these data: Results with a measured potency or affinity are listed apart. The source made the active and inactive calls. Unless noted, how the calls were made is not given here.

Calcium-dependent protein kinase 4 (Plasmodium falciparum (isolate 3D7)), sequence (Q8IBS5 whole entry, looked up): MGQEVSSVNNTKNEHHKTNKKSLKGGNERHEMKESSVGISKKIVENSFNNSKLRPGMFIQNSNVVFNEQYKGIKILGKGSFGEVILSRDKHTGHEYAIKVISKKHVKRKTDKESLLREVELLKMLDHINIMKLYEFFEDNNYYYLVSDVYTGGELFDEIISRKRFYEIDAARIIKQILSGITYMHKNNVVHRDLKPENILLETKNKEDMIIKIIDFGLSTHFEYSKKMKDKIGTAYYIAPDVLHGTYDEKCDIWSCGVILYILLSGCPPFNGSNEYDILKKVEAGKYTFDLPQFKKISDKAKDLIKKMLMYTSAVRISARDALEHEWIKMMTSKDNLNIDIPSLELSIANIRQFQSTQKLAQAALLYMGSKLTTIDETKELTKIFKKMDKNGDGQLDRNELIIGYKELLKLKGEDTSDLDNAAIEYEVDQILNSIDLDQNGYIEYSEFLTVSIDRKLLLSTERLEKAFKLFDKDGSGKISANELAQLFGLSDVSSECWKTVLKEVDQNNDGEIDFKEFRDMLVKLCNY
L-lactate dehydrogenase (Plasmodium falciparum (isolate CDC / Honduras)), sequence (Q27743 whole entry, looked up): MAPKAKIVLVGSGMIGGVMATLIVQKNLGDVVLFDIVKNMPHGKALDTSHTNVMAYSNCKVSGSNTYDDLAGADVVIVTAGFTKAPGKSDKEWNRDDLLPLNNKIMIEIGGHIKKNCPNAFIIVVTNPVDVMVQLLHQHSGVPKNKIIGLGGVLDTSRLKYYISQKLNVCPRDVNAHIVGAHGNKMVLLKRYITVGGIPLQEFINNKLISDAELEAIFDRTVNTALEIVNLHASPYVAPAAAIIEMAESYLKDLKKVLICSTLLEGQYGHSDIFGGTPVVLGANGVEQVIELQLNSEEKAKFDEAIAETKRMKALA
Calcium-dependent protein kinase 1 (Plasmodium falciparum (isolate 3D7)), sequence (P62344 whole entry, looked up): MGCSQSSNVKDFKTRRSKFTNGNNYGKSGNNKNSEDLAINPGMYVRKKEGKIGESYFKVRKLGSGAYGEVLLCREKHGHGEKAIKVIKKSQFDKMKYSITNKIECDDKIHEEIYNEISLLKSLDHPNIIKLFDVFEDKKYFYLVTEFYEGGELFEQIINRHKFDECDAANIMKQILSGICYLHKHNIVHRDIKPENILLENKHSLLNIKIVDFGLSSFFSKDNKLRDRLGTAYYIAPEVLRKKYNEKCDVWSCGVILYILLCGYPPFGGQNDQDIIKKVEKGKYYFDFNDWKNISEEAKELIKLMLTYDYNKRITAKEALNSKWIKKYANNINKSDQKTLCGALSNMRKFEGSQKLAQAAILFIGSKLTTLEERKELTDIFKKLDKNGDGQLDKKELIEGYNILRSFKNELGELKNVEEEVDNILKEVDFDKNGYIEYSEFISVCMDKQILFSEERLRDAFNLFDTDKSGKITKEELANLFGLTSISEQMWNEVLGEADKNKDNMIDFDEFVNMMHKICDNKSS
Protein kinase 7 (PK7), Plasmodium falciparum 3D7 (PF3D7_0213400), sequence (Q7YTF7 1-343): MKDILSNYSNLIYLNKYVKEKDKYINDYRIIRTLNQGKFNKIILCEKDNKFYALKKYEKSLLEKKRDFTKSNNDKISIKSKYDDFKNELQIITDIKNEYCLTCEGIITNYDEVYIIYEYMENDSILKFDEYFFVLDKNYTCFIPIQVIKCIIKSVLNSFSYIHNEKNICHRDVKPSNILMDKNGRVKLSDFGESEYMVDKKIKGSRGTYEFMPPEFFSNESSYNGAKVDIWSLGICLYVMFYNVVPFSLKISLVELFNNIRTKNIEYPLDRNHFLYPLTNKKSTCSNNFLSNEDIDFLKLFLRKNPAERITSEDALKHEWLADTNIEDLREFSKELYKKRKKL
Plasmodium falciparum protein kinase 6 (PK6, PF3D7_1337100), sequence (Q8IDW1 1-305): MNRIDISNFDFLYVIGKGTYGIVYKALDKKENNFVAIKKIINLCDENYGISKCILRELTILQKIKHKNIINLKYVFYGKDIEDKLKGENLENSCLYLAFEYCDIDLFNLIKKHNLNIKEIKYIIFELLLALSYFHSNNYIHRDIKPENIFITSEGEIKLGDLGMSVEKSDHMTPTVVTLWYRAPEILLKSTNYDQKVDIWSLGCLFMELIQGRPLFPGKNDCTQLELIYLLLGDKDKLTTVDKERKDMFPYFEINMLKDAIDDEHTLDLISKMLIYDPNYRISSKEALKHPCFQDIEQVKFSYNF

Take `COc1cccc(CNC[C@@H](O)[C@H](Cc2ccccc2)NC(=O)c2cc(N3CCCC3=O)c3[nH]cc(C(C)C)c3c2)c1`: the figures for the growth inhibition in experiment [1] and in experiment [4] were 98% (active) and 96% (active), respectively. The inhibition was 5% in experiment [2] and 3% in experiment [3]. The outcome in experiment [5], in experiment [6], in experiment [7] and in experiment [8] was inactive.
Regarding `CCC(CC(C)C(=O)O)=C(c1ccccc1)c1ccccc1` (stereo not drawn), the growth inhibition in experiment [1] is 1%; in experiment [4], 98% (active). The inhibition is 12% in experiment [2] and 5% in experiment [3]. Also, the result in experiment [5], in experiment [6], in experiment [7] and in experiment [8] was inactive.
In the case of `O=c1cc(NCCCNCc2ccc(C(F)(F)F)cc2F)[nH]c2ccccc12`, the values for the growth inhibition in experiment [1] and in experiment [4] were 48% and 93% (active), respectively. In addition, the inhibition in experiment [2] is 1%; in experiment [3] it was 8%. Further, the result in experiment [5], in experiment [6], in experiment [7] and in experiment [8] was inactive.
In the case of `COc1ccc(Nc2nc(NC3CCN(C)CC3)cc(-c3ccc(OC)cc3)n2)cc1`, the growth inhibition is 51% (active) in experiment [1] and 100% (active) in experiment [4]. In addition, the inhibition in experiment [2] is 62% (active); in experiment [3], 4%. For the same compound, the outcome in experiment [5], in experiment [6], in experiment [7] and in experiment [8] was inactive.
For `CN1CCN(c2cc3c(cc2Cl)CCN3C(=O)Cc2ccc(Cl)c(NC(=O)Nc3cccc([N+](=O)[O-])c3)c2)CC1`, the growth inhibition in experiment [1] was 51% (active); in experiment [4], 99% (active). The inhibition in experiment [2] was -1%; in experiment [3] it was -7%. For the same compound, the outcome in experiment [5], in experiment [6], in experiment [7] and in experiment [8] was inactive.
Regarding `CS(=O)(=O)c1ccc(CCNCc2ccc(-c3ccc(CN(C(=O)c4ccco4)C4CCN(Cc5ccccc5)CC4)cc3)nc2)cc1`, the figures for the growth inhibition in experiment [1] and in experiment [4] were 38% and 85% (active), respectively. For the same compound, the inhibition was 13% in experiment [2] and -1% in experiment [3]. In addition, the result in experiment [5], in experiment [6], in experiment [7] and in experiment [8] was inactive.
For `S=C(NN=Cc1ccccn1)NC1C[C@H]2C=C[C@@H]1C2` (stereo partly drawn), the growth inhibition in experiment [1] was 96% (active); in experiment [4], 99% (active). Besides, the inhibition in experiment [2] is 51% (active); in experiment [3], -2%. The result in experiment [5], in experiment [6], in experiment [7] and in experiment [8] was inactive.
`CCN(CC)CCCNc1ncc2c(-c3ccc(NC(=O)Nc4cc(C(F)(F)F)ccc4F)cc3)nn(C)c2n1`: the figures for the growth inhibition in experiment [1] and in experiment [4] were 74% (active) and 99% (active), respectively. In addition, the inhibition was 81% (active) in experiment [2] and -3% in experiment [3]. Moreover, the result in experiment [5], in experiment [6], in experiment [7] and in experiment [8] was inactive.
Consider `Cc1cccc(NC(=S)NC2CCN(CCCCCNC(=O)/C=C/c3ccc(Cl)c(Cl)c3)CC2)c1`, for which the figures for the growth inhibition in experiment [1] and in experiment [4] were 19% and 97% (active), respectively. In addition, the inhibition in experiment [2] is 14%; in experiment [3], 4%. In addition, the outcome in experiment [5], in experiment [6], in experiment [7] and in experiment [8] was inactive.
For the compound `O=C(NC1CCC(N2CCN(c3cccc(C(F)(F)F)c3)CC2)CC1)c1cc2ccccc2[nH]1` (stereo not drawn), the growth inhibition in experiment [1] is 22%; in experiment [4], 99% (active). In addition, the inhibition in experiment [2] was 23%; in experiment [3], 0%. The outcome in experiment [5], in experiment [6], in experiment [7] and in experiment [8] was inactive.
For `Cc1cccc2[nH]c(-c3ccc(-c4ccc(CNCC5CCCO5)cc4)s3)nc12` (stereo not drawn), the growth inhibition in experiment [1] is 96% (active); in experiment [4], 100% (active). In addition, the figures for the inhibition in experiment [2] and in experiment [3] were 11% and -5%, respectively. Moreover, the outcome in experiment [5], in experiment [6], in experiment [7] and in experiment [8] was inactive.
With `O=C(Nc1cccc(Cl)c1N1CCOCC1)C(Cl)(Cl)Cl`, the values for the growth inhibition in experiment [1] and in experiment [4] were 95% (active) and 96% (active), respectively. For the same compound, the inhibition in experiment [2] is 3%; in experiment [3], -3%. In addition, the result in experiment [5], in experiment [6], in experiment [7] and in experiment [8] was inactive.
On to `COc1ccc2nccc([C@H](O)CN3CCC(NCc4nc5c(F)cccc5[nH]4)CC3)c2c1`, for which the growth inhibition was 0% in experiment [1] and 98% (active) in experiment [4]. In addition, the figures for the inhibition in experiment [2] and in experiment [3] were 0% and -1%, respectively. Further, the outcome in experiment [5], in experiment [6], in experiment [7] and in experiment [8] was inactive.
Turning to `O=C(/C=C/c1c(Cl)cccc1Cl)NC1CCC(CN2CCC(c3c[nH]c4ccncc34)CC2)CC1` (stereo not drawn), the growth inhibition in experiment [1] is 100% (active); in experiment [4] it was 99% (active). Also, the inhibition was 78% (active) in experiment [2] and 2% in experiment [3]. For the same compound, the outcome in experiment [5], in experiment [6], in experiment [7] and in experiment [8] was inactive.
`COc1ccc2nccc(N3CCC(SCCNS(=O)(=O)c4ccc5c(c4)OCCO5)C3)c2n1` (stereo not drawn): the growth inhibition was 87% (active) in experiment [1] and 94% (active) in experiment [4]. For the same compound, the results for the inhibition in experiment [2] and in experiment [3] were 36% and 5%, respectively. Moreover, the outcome in experiment [5], in experiment [6], in experiment [7] and in experiment [8] was inactive.
`O=C(Nc1cccc(-c2ccc(CN3CCCC3)cc2)c1)c1cccc(Cl)c1`: the figures for the growth inhibition in experiment [1] and in experiment [4] were 61% (active) and 100% (active), respectively. The results for the inhibition in experiment [2] and in experiment [3] were 32% and -3%, respectively. The outcome in experiment [5], in experiment [6], in experiment [7] and in experiment [8] was inactive.
For the compound `CNC(=O)CC(=O)NCCc1ccc(Cl)cc1`, the values for the growth inhibition in experiment [1] and in experiment [4] were 1% and 99% (active), respectively. Also, the inhibition was -7% in experiment [2] and 6% in experiment [3]. Also, the result in experiment [5], in experiment [6], in experiment [7] and in experiment [8] was inactive.
As for `O=C(Nc1ccc(OC2CCN(Cc3ccccc3)C2)c(Cl)c1)c1ccco1` (stereo not drawn), the growth inhibition in experiment [1] was 94% (active); in experiment [4], 95% (active). In addition, the inhibition in experiment [2] is 13%; in experiment [3] it was 6%. Also, the outcome in experiment [5], in experiment [6], in experiment [7] and in experiment [8] was inactive.
`O=S(=O)(Nc1ccc(CCN2CCC(N3CCCCC3)CC2)cc1)c1cccc2cccnc12`: the growth inhibition in experiment [1] is 45%; in experiment [4], 101% (active). For the same compound, the results for the inhibition in experiment [2] and in experiment [3] were 14% and -3%, respectively. Moreover, the outcome in experiment [5], in experiment [6], in experiment [7] and in experiment [8] was inactive.
`O=C(Cc1cccc(Cl)c1)Nc1ccc(N2CCC(NCc3ccc4ncccc4c3)CC2)cc1`: the growth inhibition in experiment [1] is 8%; in experiment [4] it was 81% (active). Also, the inhibition was 10% in experiment [2] and -1% in experiment [3]. The result in experiment [5], in experiment [6], in experiment [7] and in experiment [8] was inactive.
In the case of `CCN(CC)CCN(Cc1ccc(-c2ccc(C(F)(F)F)cc2)cc1)C(=O)Cn1c(CCc2cccc(C#N)c2)nc(=O)c2ccccc21`, the values for the growth inhibition in experiment [1] and in experiment [4] were 47% and 101% (active), respectively. For the same compound, the inhibition in experiment [2] is 36%; in experiment [3], -1%. Further, the result in experiment [5], in experiment [6], in experiment [7] and in experiment [8] was inactive.

As usually defined, the inhibition is the relative decrease from the control value, in per cent.

These data come from PubChem BioAssay.
